# Laboratory results as given in PubChem BioAssay (NCATS).
# Results filed as inconclusive are left out. A call without a number means that no potency is given here. The source made the active and inactive calls. Unless noted, calls follow the shape of the dose curve; as a rule, active = well fitted curve in the direction sought with a large enough effect; inconclusive = small, poorly fitted or top-dose-only effect, or another doubt; inactive = no such curve, though single readings can be large; an effect the other way counts as inactive or inconclusive.
# Experiments:
# [1] = target: Ubiquitin carboxyl-terminal hydrolase 1 (Homo sapiens) (UniProt O94782); test: Inhibitors of USP1/UAF1: Pilot qHTS (AID 504865); also: nearly all actives have a fitted effect of over 35% in size; also: potency is read from the fitted curve at half-maximal effect
# How it was run: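 1nM USP1/UAF1 + cpd, 15 min RT; start w/ Ub-Rho 150nM final; kinetic FL 480/540 nm, 6 reads q60 s. Buffer 50mM HEPES pH 7.8, 0.5mM EDTA, 1mM TCEP, 0.01% Tween-20, 0.1 mg/ml BSA.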
# [2] = Nrf2 qHTS screen for inhibitors: Validation (AID 493153; active = well fitted inhibition curve with a large enough effect in the main read-out, with a control signal flat, not every such curve was filed as active); conditions: Potency: luciferase luminescence; viability change: measured here: cytotoxicity max response
# How it was run: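 Concentration-response on A549 ARE_Fluc reporter cells exposed 18-24 h at 37 C, 5% CO2. Cytotoxicity read first by CellTiter-Fluor fluorescence (Ex 405/Em 525), then Nrf2 inhibition by BugLite luminescence after 15 min.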
# [3] = qHTS for Inhibitors of Cell Surface uPA Generation: Validation Assay (AID 493164);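 also: RAW 264.7 macrophage cells exposed to compound for 18 h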
# How it was run: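 ATP-Lite luminescence read-out: ATP remains high when uPA activity-dependent LF translocation into the cytoplasm is blocked. RAW 264.7 cells, 18 h compound exposure at 37 C; 7-point titration, 2.45 nM to 38.3 uM final.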
# [4] = target: Peptidyl-prolyl cis-trans isomerase NIMA-interacting 1 (Homo sapiens) (UniProt Q13526); test: qHTS Validation Assay to Find Inhibitors of Pin1 (AID 504536; active = well fitted inhibition curve with a large enough effect in the polarisation, with a control signal flat, not every such curve was filed as active; the % refers to the polarisation)
# How it was run: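 Fluorescence polarization competition: compounds (titration) displace HiFluor-488-labeled Pin1-1b peptide from Pin1 (0.3 uM final) in pH 7.5 HEPES buffer with DTT, 10 min at room temperature; %Activity normalized to no-enzyme wells, curves fitted.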
# [5] = target: Phosphoglycerate kinase, glycosomal (Trypanosoma brucei brucei) (UniProt P07378); test: qHTS Validation Assay to Find Inhibitors of Phosphoglycerate Kinase (AID 504547)
# How it was run: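 Luminescence end-point (Kinase-Glo Plus, 10 min) after a 60 min room-temperature coupled reaction. GAPDH at 100nM final supplies 1,3-BPG to PGK. Buffer: 100mM TEA pH 7.6, 5mM MgCl2, 0.01% Tween-20. Wells lacking PGK served as controls.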
# [6] = target: phosphoglycerate mutase (Leishmania major) (UniProt Q4Q090); test: qHTS Validation Assay to Find Inhibitors of Phosphoglycerate Mutase (AID 504548); also: series mostly up to about 58 µM
# How it was run: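 Lm PGAM 1.25nM final; 100 mM TEA pH 7.6, 5 mM MgCl2, 0.01% Tween-20; 45 min RT; Kinase-GloPlus, 10 min; end-point luminescence. Enzyme-free wells as negative controls.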
# [7] = qHTS for Inhibitors of ATXN expression: Validation of Cytotoxic Assay (AID 588349)
# How it was run: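 Cytotoxicity counter-screen: ATP-based luminescent viability (CellTiter Glo) after 72 hr exposure of HEK293 cells to a compound titration at 37 degrees C.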
# [8] = qHTS for Inhibitors of ATXN expression: Validation (AID 588378); also: series mostly up to about 57 µM; nearly all actives have a fitted effect of over 75% in size
# How it was run: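 Cells: HEK293-ATXN2-FFLuc, phenol-red free DMEM, 2 h attachment. Compound pin-transfer, 24 h, 37 degrees C, 5% CO2. CellTiter-Fluor 30 min, Ex405/Em525; Bright-Glo 5 min, luminescence 2 s exposure.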
# [9] = target: DNA dC->dU-editing enzyme APOBEC-3G (Homo sapiens) (UniProt Q9HC16); test: qHTS for inhibitors of Vif-A3G interactions: Validation (AID 588379)
# How it was run: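 Yellow fluorescence (Ex 488, Em 500-530) of Vif-coexpressing HeLa A3G-eYFP cells, scanned by Acumen cytometer, reports blocked A3G degradation. Cells plated at 700/well overnight at 37 deg C before compound addition, then a further overnight compound incubation at 37 deg C.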
# [10] = target: Thyrotropin-releasing hormone receptor (Homo sapiens) (UniProt P34981); test: qHTS for Small Molecule Agonists and Allosteric Enhancers of Human TRH Receptor: Validation Screen for Agonists (AID 493127;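 active = calcium activation more than 3 SD above the typical response in the agonist read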;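 also: intracellular calcium rise by fluo-8 fluorescence before TRH EC20 addition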); conditions: TRH receptor agonist cell assay; at 2 µM; stronger effect = higher value
# How it was run: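 Compound-evoked intracellular calcium release in fluo-8-loaded TRHR cells, read kinetically on FDSS (Ex 480/Em 530, 1 s/cycle) after 23 nL pintool transfer. Agonist phase preceded 10 nM TRH EC20 addition.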
# [11] = target: Galactokinase (Homo sapiens) (UniProt P51570); test: qHTS Validation Assay for Inhibitors of Human Galactokinase (GALK) (AID 493189)
# How it was run: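 Luminescence from leftover ATP (Kinase-Glo Plus, 10 min) served as read-out after a 1 h room-temperature reaction of 5 nM GALK, 100 uM galactose and 35 uM ATP at pH8.0.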
# [12] = Validation screen for small molecules that induce DNA re-replication in SW480 colon adenocarcinoma cells (AID 504364)
# How it was run: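 Image-based DNA content read-out: Hoechst stain 40 min, total nuclear fluorescence intensity (ex 405 nm, em 500-530 nm) after 48 h compound exposure of 250 SW480 cells/well at 37 C, 5% CO2, versus DMSO vehicle.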
# Chain of Ubiquitin carboxyl-terminal hydrolase 1 (Homo sapiens) (O94782 whole entry, looked up): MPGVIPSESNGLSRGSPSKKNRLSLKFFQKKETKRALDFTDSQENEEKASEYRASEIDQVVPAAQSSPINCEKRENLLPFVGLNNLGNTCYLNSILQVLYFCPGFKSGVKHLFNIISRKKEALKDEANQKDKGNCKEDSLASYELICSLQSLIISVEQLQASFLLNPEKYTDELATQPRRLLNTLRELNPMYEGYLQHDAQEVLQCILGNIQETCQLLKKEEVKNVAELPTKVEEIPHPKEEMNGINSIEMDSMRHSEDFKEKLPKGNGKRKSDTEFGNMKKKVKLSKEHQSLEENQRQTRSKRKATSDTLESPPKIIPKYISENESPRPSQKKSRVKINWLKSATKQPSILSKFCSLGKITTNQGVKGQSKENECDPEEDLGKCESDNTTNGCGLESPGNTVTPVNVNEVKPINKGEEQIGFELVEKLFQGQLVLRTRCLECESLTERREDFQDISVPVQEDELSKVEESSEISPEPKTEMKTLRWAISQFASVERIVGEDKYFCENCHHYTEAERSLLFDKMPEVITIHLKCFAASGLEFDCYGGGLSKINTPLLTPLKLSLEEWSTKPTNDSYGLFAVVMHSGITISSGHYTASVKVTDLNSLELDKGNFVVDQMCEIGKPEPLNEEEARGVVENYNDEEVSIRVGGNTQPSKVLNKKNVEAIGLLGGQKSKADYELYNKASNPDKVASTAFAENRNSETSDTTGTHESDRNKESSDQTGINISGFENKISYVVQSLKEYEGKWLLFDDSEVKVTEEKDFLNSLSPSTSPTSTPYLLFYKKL
# Chain of Peptidyl-prolyl cis-trans isomerase NIMA-interacting 1 (Homo sapiens) (Q13526 whole entry, looked up): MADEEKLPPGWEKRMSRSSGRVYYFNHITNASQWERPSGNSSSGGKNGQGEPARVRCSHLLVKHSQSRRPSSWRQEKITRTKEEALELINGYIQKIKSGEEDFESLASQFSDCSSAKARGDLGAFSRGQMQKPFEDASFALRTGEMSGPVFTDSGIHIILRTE
# Chain of DNA dC->dU-editing enzyme APOBEC-3G (Homo sapiens) (Q9HC16 whole entry, looked up): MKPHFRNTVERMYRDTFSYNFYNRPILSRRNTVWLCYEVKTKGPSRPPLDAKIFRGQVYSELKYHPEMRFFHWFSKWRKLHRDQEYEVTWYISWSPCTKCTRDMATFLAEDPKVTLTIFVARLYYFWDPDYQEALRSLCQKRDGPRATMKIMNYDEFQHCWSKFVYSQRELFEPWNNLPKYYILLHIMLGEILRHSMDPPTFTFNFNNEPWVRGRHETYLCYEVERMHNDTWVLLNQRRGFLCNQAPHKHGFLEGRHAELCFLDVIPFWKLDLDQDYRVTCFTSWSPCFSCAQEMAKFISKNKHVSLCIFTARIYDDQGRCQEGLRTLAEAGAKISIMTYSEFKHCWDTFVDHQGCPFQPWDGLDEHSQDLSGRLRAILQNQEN
# Chain of Phosphoglycerate kinase, glycosomal (Trypanosoma brucei brucei) (P07378 whole entry, looked up): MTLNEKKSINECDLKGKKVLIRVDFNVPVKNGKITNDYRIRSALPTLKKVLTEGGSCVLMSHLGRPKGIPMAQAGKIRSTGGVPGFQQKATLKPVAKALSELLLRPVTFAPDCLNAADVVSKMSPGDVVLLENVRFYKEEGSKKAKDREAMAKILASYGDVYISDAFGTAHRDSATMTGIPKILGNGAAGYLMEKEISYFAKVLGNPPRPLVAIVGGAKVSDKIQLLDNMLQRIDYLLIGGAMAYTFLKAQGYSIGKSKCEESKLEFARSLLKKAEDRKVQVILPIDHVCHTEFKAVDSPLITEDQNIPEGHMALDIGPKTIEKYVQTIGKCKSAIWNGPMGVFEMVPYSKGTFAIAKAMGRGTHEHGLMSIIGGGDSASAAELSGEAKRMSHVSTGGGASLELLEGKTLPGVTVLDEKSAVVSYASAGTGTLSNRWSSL
# Chain of phosphoglycerate mutase (Leishmania major) (Q4Q090 1-553): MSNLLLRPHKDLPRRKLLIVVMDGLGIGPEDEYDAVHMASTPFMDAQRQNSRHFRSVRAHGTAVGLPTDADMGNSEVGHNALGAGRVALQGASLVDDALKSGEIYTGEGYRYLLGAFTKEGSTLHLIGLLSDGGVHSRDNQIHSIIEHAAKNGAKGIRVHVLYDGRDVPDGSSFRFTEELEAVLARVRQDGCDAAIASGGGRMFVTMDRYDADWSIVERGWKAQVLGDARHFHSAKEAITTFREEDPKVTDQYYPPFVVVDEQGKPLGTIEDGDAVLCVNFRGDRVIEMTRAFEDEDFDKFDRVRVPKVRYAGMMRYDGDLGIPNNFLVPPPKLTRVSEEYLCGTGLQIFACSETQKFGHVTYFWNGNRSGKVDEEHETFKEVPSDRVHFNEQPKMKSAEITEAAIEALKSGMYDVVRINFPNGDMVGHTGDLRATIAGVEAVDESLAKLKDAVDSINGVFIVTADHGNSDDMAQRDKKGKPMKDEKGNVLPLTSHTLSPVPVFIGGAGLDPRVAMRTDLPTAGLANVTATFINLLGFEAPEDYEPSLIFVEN
# Chain of Thyrotropin-releasing hormone receptor (Homo sapiens) (P34981 whole entry, looked up): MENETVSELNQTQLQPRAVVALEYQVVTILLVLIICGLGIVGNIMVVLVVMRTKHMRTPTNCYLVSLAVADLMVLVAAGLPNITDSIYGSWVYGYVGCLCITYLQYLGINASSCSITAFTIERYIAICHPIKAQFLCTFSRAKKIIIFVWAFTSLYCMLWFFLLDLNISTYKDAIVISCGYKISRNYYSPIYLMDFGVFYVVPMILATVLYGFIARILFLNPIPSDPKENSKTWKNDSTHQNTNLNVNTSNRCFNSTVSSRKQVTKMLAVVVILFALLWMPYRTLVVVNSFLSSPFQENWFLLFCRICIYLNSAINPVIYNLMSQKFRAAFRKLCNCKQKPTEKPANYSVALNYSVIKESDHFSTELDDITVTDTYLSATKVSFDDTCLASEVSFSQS
# Chain of Galactokinase (Homo sapiens) (P51570 whole entry, looked up): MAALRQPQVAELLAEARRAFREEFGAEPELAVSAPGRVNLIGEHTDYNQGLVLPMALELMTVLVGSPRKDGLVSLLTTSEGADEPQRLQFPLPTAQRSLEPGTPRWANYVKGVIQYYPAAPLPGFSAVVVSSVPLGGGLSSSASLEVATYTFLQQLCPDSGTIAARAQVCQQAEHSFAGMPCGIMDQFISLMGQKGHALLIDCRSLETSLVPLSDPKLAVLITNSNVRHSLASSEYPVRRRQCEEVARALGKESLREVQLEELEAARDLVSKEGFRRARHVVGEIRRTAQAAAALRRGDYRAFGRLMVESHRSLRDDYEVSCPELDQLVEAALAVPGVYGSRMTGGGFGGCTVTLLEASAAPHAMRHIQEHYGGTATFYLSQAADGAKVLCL
compound,measurement,setting,value
CC(=O)NO,Potency,[1],inactive
O=C(O)C1(C(=O)O)CCC1.[NH2-].[NH2-].[Pt+2],Potency,[1],inactive
FC(F)(F)C(F)(F)C(F)(F)C(F)(F)C(F)(F)C(F)(F)C(F)(F)C(F)(F)Br,Potency,[1],inactive
CN(C)CCOC(c1ccc(Cl)cc1)c1ccccn1 (configuration not stated),Potency,[1],inactive
COc1cc(NS(=O)(=O)c2ccc(N)cc2)ncn1,Potency,[1],inactive
Cc1cc(CC(=O)O)c(C)n1-c1ccc(Cl)cc1,Potency,[1],inactive
COc1ccc(/C=N/NC(=O)c2ccncc2)cc1OC,Potency,[1],inactive
CC(C)=CCOc1ccc(/C=C/C(=O)c2ccc(OCC=C(C)C)cc2OCC(=O)O)cc1,Potency,[1],79.4 µM (active)
NS(=O)(=O)c1cc(C(=O)O)cc(N2CCCC2)c1Oc1ccccc1,Potency,[1],inactive
O=C(O)CCc1nc2ccccc2[nH]1,Potency,[1],inactive
CN=C(N)NCCC[C@H](N)C(=O)O,Potency,[2],inactive
same,viability change,[2],2.51%
same,outcome,[3],inactive
same,outcome,[4],inactive
same,outcome,[5],inactive
same,outcome,[6],inactive
same,Potency,[1],inactive
same,outcome,[7],inactive
same,outcome,[8],inactive
same,outcome,[9],inactive
CC(C)(C)NC[C@H](O)COc1nsnc1N1CCOCC1,Potency,[2],inactive
same,viability change,[2],2.77%
same,outcome,[3],inactive
same,outcome,[4],inactive
same,outcome,[5],inactive
same,outcome,[6],inactive
same,Potency,[1],inactive
same,outcome,[7],inactive
same,outcome,[8],inactive
same,outcome,[9],inactive
CCOCCn1c(N2CCCN(C)CC2)nc2ccccc21,Potency,[1],inactive
c1ccc(CC2=NCCN2)cc1,Potency,[1],inactive
CCCCCN=C(N)N/N=C/c1c[nH]c2ccc(OC)cc12,Potency,[1],inactive
CC(C(=O)O)c1cccc(Oc2ccccc2)c1 (configuration not stated),Potency,[1],inactive
Nc1nc(N)c(-c2ccccc2)s1,Potency,[1],inactive
O=C(Nc1ccc([N+](=O)[O-])cc1)Nc1ccc([N+](=O)[O-])cc1,Potency,[1],inactive
CC[N+](C)(CC)CCOC(=O)C(O)(c1ccccc1)C1CCCCC1 (configuration not stated),Potency,[1],inactive
CCCCC(CC)CN1CN(CC(CC)CCCC)CC(C)(N)C1 (configuration not stated),Potency,[1],inactive
O=S(=O)(O)c1ccc(O)cc1,Potency,[1],inactive
CC(=O)OCC1=C(C(=O)O)N2C(=O)[C@@H](NC(=O)CSc3ccncc3)[C@H]2SC1,activation,[10],0.5% (inactive)
same,outcome,[11],inactive
same,outcome,[12],inactive
CCCCNC(=O)NS(=O)(=O)c1ccc(N)cc1,Potency,[1],inactive
NS(=O)(=O)c1ccc(Cl)c(S(N)(=O)=O)c1,Potency,[1],inactive
CCN(CC)CCNC(=O)COc1ccc(OC)cc1,Potency,[1],inactive
CCOC(=O)Nc1ccc2c(c1)N(C(=O)CCN1CCOCC1)c1ccccc1S2,Potency,[1],inactive
CCN(CC)CCOc1ccccc1C(=O)CCc1ccccc1,Potency,[1],inactive
COP(=O)(OC)OC(c1ccc(Cl)cc1)P(=O)(OC)OC (configuration not stated),Potency,[1],inactive
C[N+]1(C)CCC(=C(c2ccccc2)c2ccccc2)CC1,Potency,[1],inactive
C=CCN1CCc2nc(N)sc2CC1,Potency,[1],inactive
O=C(NC1CCN(CCc2c[nH]c3ccccc23)CC1)c1ccccc1,Potency,[1],inactive
COc1cc(C)nc(-n2nc(C)cc2OC)n1,Potency,[1],inactive
